Laboratory results published in PubChem BioAssay AID1159580 (chemical genetic matrix, 2015).
Several values for one entry are separate records, joined by “and”; a condition that tells them apart may be missing. Equal values may be shown once. The campaign covered roughly 5,500 compounds. About 2,000 (36%) were called active. Not shown: some 18% with an inconclusive outcome. Rule as the data show it: active = normalized growth mostly below about 0.91 (no sharp cut-off); inconclusive = no clear call, values can overlap the other calls; inactive = mostly above about 0.92. This is one part of the list.

Test: chemical genetic growth profiling, strain panel (AID 1159580);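 also: tested at 20 µM; growth read once vehicle control cultures reached saturation at 30 °C; 1 = growth at the plate median or of vehicle wells; lower values mean less growth of the strain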
Conditions: growth OD

Measured: normalized growth

CC1(C)NC(=O)N(c2ccc([N+](=O)[O-])c(C(F)(F)F)c2)C1=O
inactive: S. cerevisiae deletion strains, locus YJR075W, strain HOC1, stronger effect = lower value 1.01 | S. cerevisiae deletion strains, locus YKL009W, strain mrt4, stronger effect = lower value 0.969 | S. cerevisiae deletion strains, locus YKL068W, stronger effect = lower value 0.992 | S. cerevisiae deletion strains, locus YKL085W, strain MDH1 (second series), stronger effect = lower value 0.988 | S. cerevisiae deletion strains, locus YKL085W, strain MDH1, stronger effect = lower value 0.988 | S. cerevisiae deletion strains, locus YKL160W, strain elf1, stronger effect = lower value 0.988 | S. cerevisiae deletion strains, locus YKL190W, strain CNB1, stronger effect = lower value 1.01 | S. cerevisiae deletion strains, locus YKR001C, strain vps1, stronger effect = lower value 0.975 | S. cerevisiae deletion strains, locus YKR026C, strain gcn3, stronger effect = lower value 0.984 | S. cerevisiae deletion strains, locus YKR091W, strain srl3, stronger effect = lower value 0.989 | S. cerevisiae deletion strains, locus YLL001W, strain dnm1, stronger effect = lower value 0.986 | S. cerevisiae deletion strains, locus YLL026W, stronger effect = lower value 0.98 | S. cerevisiae deletion strains, locus YLL041C, strain sdh2, stronger effect = lower value 0.988 | S. cerevisiae deletion strains, locus YLR027C, strain aat2, stronger effect = lower value 0.986 | S. cerevisiae deletion strains, locus YLR039C, strain RIC1, stronger effect = lower value 0.984 | S. cerevisiae deletion strains, locus YLR058C, strain SHM2, stronger effect = lower value 1.02 | S. cerevisiae deletion strains, locus YLR102C, strain apc9, stronger effect = lower value 0.965 | S. cerevisiae deletion strains, locus YLR113W, strain HOG1, stronger effect = lower value 1.03 | S. cerevisiae deletion strains, locus YLR221C, strain rsa3, stronger effect = lower value 0.98 | S. cerevisiae deletion strains, locus YLR258W, strain gsy2, stronger effect = lower value 0.984 | S. cerevisiae deletion strains, locus YLR262C, strain YPT6 (second series), stronger effect = lower value 0.94 | S. cerevisiae deletion strains, locus YLR262C, strain YPT6, stronger effect = lower value 0.988 | S. cerevisiae deletion strains, locus YLR268W, strain sec22, stronger effect = lower value 0.974 | S. cerevisiae deletion strains, locus YLR320W, strain mms22, stronger effect = lower value 0.995 | S. cerevisiae deletion strains, locus YLR330W, strain CHS5, stronger effect = lower value 1.01 | S. cerevisiae deletion strains, locus YLR342W, strain FKS1 (second series), stronger effect = lower value 1.03 | S. cerevisiae deletion strains, locus YLR342W, strain FKS1, stronger effect = lower value 0.983 | S. cerevisiae deletion strains, locus YLR357W, strain rsc2, stronger effect = lower value 0.98 | S. cerevisiae deletion strains, locus YLR370C, strain arc18, stronger effect = lower value 0.971 | S. cerevisiae deletion strains, locus YLR371W, strain rom2, stronger effect = lower value 0.98 | S. cerevisiae deletion strains, locus YLR384C, strain iki3, stronger effect = lower value 0.989 | S. cerevisiae deletion strains, locus YLR418C, strain cdc73, stronger effect = lower value 0.942 | S. cerevisiae deletion strains, locus YML016C, strain PPZ1, stronger effect = lower value 1.02 | S. cerevisiae deletion strains, locus YML032C, strain rad52, stronger effect = lower value 0.986 | S. cerevisiae deletion strains, locus YML120C, strain ndi1, stronger effect = lower value 0.991 | S. cerevisiae deletion strains, locus YML124C, strain tub3, stronger effect = lower value 0.981 | S. cerevisiae deletion strains, locus YMR058W, strain fet3, stronger effect = lower value 0.987 | S. cerevisiae deletion strains, locus YMR078C, strain ctf18, stronger effect = lower value 0.988 | S. cerevisiae deletion strains, locus YMR125W, strain sto1, stronger effect = lower value 0.972 | S. cerevisiae deletion strains, locus YMR129W, stronger effect = lower value 0.986 | S. cerevisiae deletion strains, locus YMR205C, strain PFK2, stronger effect = lower value 0.972 | S. cerevisiae deletion strains, locus YMR223W, strain ubp8, stronger effect = lower value 0.983 | S. cerevisiae deletion strains, locus YMR231W, strain pep5, stronger effect = lower value 0.981 | S. cerevisiae deletion strains, locus YMR263W, strain SAP30, stronger effect = lower value 1 | S. cerevisiae deletion strains, locus YMR307W, strain GAS1, stronger effect = lower value 1.01 and 0.988 | S. cerevisiae deletion strains, locus YNL067W, strain RPL9B, stronger effect = lower value 0.987 | S. cerevisiae deletion strains, locus YNL071W, strain lat1, stronger effect = lower value 0.996 | S. cerevisiae deletion strains, locus YNL128W, strain TEP1, stronger effect = lower value 1 | S. cerevisiae deletion strains, locus YNL153C, strain GIM3, stronger effect = lower value 1.01 | S. cerevisiae deletion strains, locus YNL175C, strain NOP13, stronger effect = lower value 0.979 | S. cerevisiae deletion strains, locus YNL183C, strain NPR1, stronger effect = lower value 0.946 | S. cerevisiae deletion strains, locus YNL197C, strain WHI3, stronger effect = lower value 0.968 | S. cerevisiae deletion strains, locus YNL209W, strain ssb2, stronger effect = lower value 0.988 | S. cerevisiae deletion strains, locus YNL224C, strain SQS1, stronger effect = lower value 0.991 | S. cerevisiae deletion strains, locus YNL233W, strain BNI4, stronger effect = lower value 1.01 | S. cerevisiae deletion strains, locus YNL248C, strain rpa49, stronger effect = lower value 0.98 | S. cerevisiae deletion strains, locus YNL250W, strain rad50, stronger effect = lower value 0.987 | S. cerevisiae deletion strains, locus YNL271C, strain bni1, stronger effect = lower value 0.966 | S. cerevisiae deletion strains, locus YNL298W, strain CLA4, stronger effect = lower value 0.975 | S. cerevisiae deletion strains, locus YNL307C, strain MCK1, stronger effect = lower value 0.98 | S. cerevisiae deletion strains, locus YNL322C, strain KRE1 (second series), stronger effect = lower value 0.991 | S. cerevisiae deletion strains, locus YNL322C, strain KRE1, stronger effect = lower value 1.01 and 0.995 | S. cerevisiae deletion strains, locus YNR049C, strain mso1, stronger effect = lower value 0.984 | S. cerevisiae deletion strains, locus YNR052C, strain pop2, stronger effect = lower value 0.977 | S. cerevisiae deletion strains, locus YOL006C, strain TOP1, stronger effect = lower value 0.959 | S. cerevisiae deletion strains, locus YOL012C, strain htz1 0.756 | S. cerevisiae deletion strains, locus YOL147C, strain pex11, stronger effect = lower value 0.976 | S. cerevisiae deletion strains, locus YOR001W, strain rrp6, stronger effect = lower value 0.989 | S. cerevisiae deletion strains, locus YOR061W, strain CKA2, stronger effect = lower value 1.01 | S. cerevisiae deletion strains, locus YOR069W, strain VPS5, stronger effect = lower value 1.01 | S. cerevisiae deletion strains, locus YOR070C, strain gyp1, stronger effect = lower value 0.987 | S. cerevisiae deletion strains, locus YOR080W, strain dia2, stronger effect = lower value 0.987 | S. cerevisiae deletion strains, locus YOR083W, strain WHI5 (second series), stronger effect = lower value 0.979 | S. cerevisiae deletion strains, locus YOR083W, strain WHI5, stronger effect = lower value 0.99 | S. cerevisiae deletion strains, locus YOR106W, strain vam3, stronger effect = lower value 0.981 | S. cerevisiae deletion strains, locus YOR136W, strain idh2, stronger effect = lower value 0.977 | S. cerevisiae deletion strains, locus YOR144C, strain elg1, stronger effect = lower value 0.976 | S. cerevisiae deletion strains, locus YOR184W, strain ser1, stronger effect = lower value 0.975 | S. cerevisiae deletion strains, locus YOR231W, strain MKK1, stronger effect = lower value 1.01 | S. cerevisiae deletion strains, locus YOR265W, strain rbl2, stronger effect = lower value 0.987 | S. cerevisiae deletion strains, locus YOR270C, strain vph1, stronger effect = lower value 0.974 | S. cerevisiae deletion strains, locus YOR290C, strain snf2, stronger effect = lower value 0.996 | S. cerevisiae deletion strains, locus YOR316C, strain cot1, stronger effect = lower value 0.99 | S. cerevisiae deletion strains, locus YPL051W, strain arl3, stronger effect = lower value 0.985 | S. cerevisiae deletion strains, locus YPL055C, strain LGE1, stronger effect = lower value 1.01 and 0.996 | S. cerevisiae deletion strains, locus YPL078C, strain atp4, stronger effect = lower value 0.978 | S. cerevisiae deletion strains, locus YPL106C, strain sse1, stronger effect = lower value 0.962 | S. cerevisiae deletion strains, locus YPL240C, strain hsp82, stronger effect = lower value 0.987 | S. cerevisiae deletion strains, locus YPL241C, strain CIN2, stronger effect = lower value 1.01 and 0.997 | S. cerevisiae deletion strains, locus YPL256C, strain CLN2, stronger effect = lower value 0.996 | S. cerevisiae deletion strains, locus YPR119W, strain clb2, stronger effect = lower value 0.969 | S. cerevisiae deletion strains, locus YPR141C, strain kar3, stronger effect = lower value 0.99 | S. cerevisiae deletion strains, locus YPR163C, strain tif3, stronger effect = lower value 0.979 | S. cerevisiae deletion strains, locus YPR167C, strain met16, stronger effect = lower value 0.975 | S. cerevisiae deletion strains, strain wtn01, stronger effect = lower value 0.969 | S. cerevisiae strains, strain wild type, stronger effect = lower value 1
